{"source": "PubChem BioAssay AID1345085", "about": "(National Center for Advancing Translational Sciences (NCATS), 2018)", "note": "Results filed as inconclusive are left out. Calls of active or inactive are those of the source. The call rests on the fitted dose curve; in most records, active means well fitted cell-killing curve with a large enough effect; inconclusive means small, poorly fitted or top-dose-only effect, or effect the other way; inactive means no such curve, though single readings can be large or run the other way. Potency means the concentration at half of the fitted maximal effect.", "data": [{"system": "SKOV3", "experiment": "Confirmatory qHTS for gynecologic anti-cancer compounds from libraries of approved drugs and bioactive compounds; further: nearly all actives have a fitted effect of over 55% in size", "details": "gynecologic cancer cell panel viability, ATPlite luminescence, 48 h; series mostly up to 57.6 µM", "how_it_was_run": "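1,000 cells/well; 16 h pre-incubation 37 C, 5% CO2; pin-transferred cpd in DMSO, 11 conc (1:3), 57.5 uM–0.977 nM; 48 h; ATPlite, 15 min RT; luminescence → IC50.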", "values": [{"smiles": "Nc1nc(Cl)nc2c1ncn2C1OC(CO)C(O)C1F", "note": "(stereo not drawn)", "Potency": "0.432 µM (active)"}, {"smiles": "Cc1cnc(Nc2ccc(CN3CCOCC3)cc2)nc1Nc1cccc(S(=O)(=O)NC(C)(C)C)c1", "Potency": "4.85 µM (active)"}, {"smiles": "C[C@]12CCC(=O)C=C1[C@@H]1C[C@@H]1[C@H]1[C@@H]3[C@@H]4C[C@@H]4[C@@]4(CCC(=O)O4)[C@@]3(C)CC[C@@H]12", "Potency": "inactive"}, {"smiles": "Nc1ccccc1NC(=O)c1ccc(CNc2nccc(-c3cccnc3)n2)cc1", "Potency": "0.432 µM (active)"}, {"smiles": "CN(C)C1CCN(C(=O)c2ccc(NC(=O)Nc3nc(N4CCOCC4)nc(N4CCOCC4)n3)cc2)CC1", "Potency": "0.109 µM (active)"}, {"smiles": "O=c1[nH]c(=O)n([C@H]2C[C@H](O)[C@@H](CO)O2)cc1F", "Potency": "inactive"}, {"smiles": "Cc1ccc(C(=O)Nc2cccc(C(F)(F)F)c2)cc1-c1ccc2nc(NCCN3CCOCC3)ncc2c1", "Potency": "12.2 µM (active)"}, {"smiles": "Cc1[nH]c2ccccc2c1CCNCc1ccc(/C=C/C(=O)NO)cc1", "Potency": "0.172 µM (active)"}, {"smiles": "CC(C)C[C@H](NC(=O)[C@H](CCc1ccccc1)NC(=O)CN1CCOCC1)C(=O)N[C@@H](Cc1ccccc1)C(=O)N[C@@H](CC(C)C)C(=O)[C@@]1(C)CO1", "Potency": "13.7 µM (active)"}, {"smiles": "CN1CCN(c2cccc(Nc3nc4c(-c5ccc(S(C)(=O)=O)cc5)cccn4n3)c2)CC1", "Potency": "inactive"}, {"smiles": "O=C(c1ccc(F)c(F)c1Nc1ccc(I)cc1F)N1CC(O)([C@@H]2CCCCN2)C1", "Potency": "6.11 µM (active)"}, {"smiles": "NC(=O)c1ccc2nc(-c3ccc(Oc4ccc(Cl)cc4)cc3)[nH]c2c1", "Potency": "inactive"}, {"smiles": "O=C1Cc2cc(CCN3CCN(c4nsc5ccccc45)CC3)c(Cl)cc2N1", "Potency": "inactive"}]}]}
